# According to PubChem BioAssay AID720519 (National Center for Advancing Translational Sciences (NCATS), 2013):
# Inconclusive results are not listed. Calls of active or inactive are those of the source. Calls follow the shape of the dose curve; as a rule, active = well fitted activation curve with a large enough effect; inconclusive = small, poorly fitted or top-dose-only effect; inactive = flat fitted curve, though single readings scatter. Square brackets hold non-standard residues; d marks the D form. Peptide text beside a SMILES is read from it. ξ: configuration not given here. ξLac(3-iPr) = CC(C)CC(O)C(=O)O; NMeV = CN[CH](C(=O)O)C(C)C; NMeA = CN[CH](C)C(=O)O; βAla = NCCC(=O)O
# Experiment: qHTS for Inhibitors of Cell Surface uPA Generation: Confirmatory Assay for Cherry-picked Compounds; as to inhibition: 0% is about no effect
# Conditions: cell surface uPA activity generation, qHTS confirmation; series mostly up to 115 µM; inhibition: at the top concentration
# Description: The overall objective of this project is to perform a quantitative high throughput screen (qHTS) to identify novel compounds that inhibit the generation of cell surface urokinase activity. The urokinase plasminogen activator (uPA) is one of the two primary endogenous systems that mediate plasminogen activation into plasmin. Members of this system, including uPA and its receptor (uPAR), are overexpressed in several malignant tumors. This system plays a major role in adhesion, migration, invasion and metastasis of cancer cells. Small molecule inhibitors of the uPA system will serve as probes to understand the molecular mechanisms of the uPA cascade and better understanding the micro-environmental circumstances that facilitate the activation of plasminogen by uPA, and finally may provide novel candidate agents for anticancer drug therapy.
# […] […] Upon inhibition of the uPA activation cascade, the subsequent cell surface uPA activity-dependent translocation of LF into the cytoplasm is inhibited. ATP-Lite is used to measure intracellular ATP concentrations (measure cell viability) which remain increased if LF entry into the cytoplasm is inhibited. This validation assay was performed using a small set of cherry picked compounds. Activation of cell viability (increase in luminescence signal) due to inhibition of the cell surface uPA generation is the desired outcome of this assay.
# NIH Chemical Genomics Center [NCGC]
# NIH Molecular Libraries Probe Centers Network [MLPCN]
# Assay Submitter (PI): Thomas Bugge, National Institute of Dental and Craniofacial Research, NIH
# Cultured RAW 264.7 were dispensed into 1536-well clear bottom, white walled tissue culture plates at a density of 4000 cells/well and were incubated overnight (12-16 h) at 37 C in a 5% CO2 incubator. Serially diluted compounds (1:5 dilution) in 23 nl DMSO were added to cells (0.0024 uM to 3.83 uM final concentration). […] Compound and reagent-treated plates were incubated for 24 h at 37 C in a 5% CO2 incubator. Three microliter of PerkinElmer ATPlite was then added to each well and luminescence was detected using the PerkinElmer ViewLux plate reader for a 5 sec exposure.
# Potency is read from the fitted curve at half-maximal effect.
Compound,inhibition,Potency
COc1ccc(-c2nn(CCC#N)cc2C(=O)Nc2cccc([N+](=O)[O-])c2)cc1OC,-1.4% (inactive),–
CCOc1ccc(CN2CCN(C(=O)Cc3ccccc3)CC2)cc1,-2.65% (inactive),–
FC(F)(F)Oc1ccc(NC2=NCCCS2)cc1,-1.26% (inactive),–
COc1ccccc1NC(=O)N1C[C@@H]2C[C@@H](C1)c1cccc(=O)n1C2,0.817% (inactive),–
Cc1cc(C(=O)NP(=O)(N2CCOCC2)N2CCOCC2)c(C)n1C1CC1,1.26% (inactive),–
COc1ccccc1N1CCN(Cc2ccc(SC)cc2)CC1,-3.27% (inactive),–
O=P1(NCCCl)OCCCN1CCCl (stereo unspecified),-0.345% (inactive),–
COc1ccc(-c2nn(CCC#N)cc2C(=O)Nc2ccccc2)cc1OC,-1.47% (inactive),–
Cc1ccc(-n2c(O)c(C=NCCN3CCNCC3)c(=O)[nH]c2=S)cc1,9.38% (inactive),–
O=c1[nH]c(=O)n(-c2ccc(Cl)cc2)c(O)c1C=Nc1ccc(S(=O)(=O)Nc2nccs2)cc1,-1.14% (inactive),–
O=C(c1ccc(F)c([N+](=O)[O-])c1)N1CC2CC(C1)c1cccc(=O)n1C2 (stereo unspecified),-0.87% (inactive),–
CCOC(=O)c1ccc(N=Cc2c(O)n(-c3ccc(OC)cc3)c(=S)[nH]c2=O)cc1,0.888% (inactive),–
Cc1ncc(CN2CCCC(C(=O)c3cccc(OC(C)C)c3)C2)s1 (stereo unspecified),-2.04% (inactive),–
CCC(C)C1NC(=O)C2CCCN2C(=O)C(CC(C)C)OC(=O)CCNC(=O)C(C)N(C)C(=O)C(C(C)C)N(C)C1=O (stereo unspecified) (cyclo([ξLac(3-iPr)]PI[NMeV][NMeA][βAla]); configuration not given here),–,3.69 µM (active)
c1cncc(C2CCCCN2)c1 (stereo unspecified),0.0289% (inactive),–
COCC(=O)N1Cc2ccccc2-n2nncc2C1,1.13% (inactive),–
COC(=O)C1=C(c2cccc(OC)c2OC)C[C@@H]2CC[C@H]1N2C(=O)NC1CC1,-0.831% (inactive),–
O=c1[nH]c(=O)n(CCc2ccccc2)c(O)c1C=NC1CC1,-1.12% (inactive),–
CCCCCn1c(=O)c(C(=O)Nc2ccccn2)c(O)c2ccccc21,-3.37% (inactive),–
C[N+](C)(C)CCOC(=O)CBr,-2.83% (inactive),–
Cc1ccccc1O,-0.088% (inactive),–
